Measurements published in PubChem BioAssay (NCATS).
Records with an inconclusive call do not appear. A call without a number means that no potency is given here. Activity calls are given as the source filed them. The call rests on the fitted dose curve; in most records, active means well fitted inhibition curve with a large enough effect; inconclusive means small, poorly fitted or top-dose-only effect; inactive means no such curve, though single readings can be large or run the other way.

Biological target: Retinaldehyde dehydrogenase 3 (Homo sapiens) (UniProt P47895)
Experiment: qHTS for Inhibitors of the Aldehyde Dehydrogenase Family (ALDH1A3) Primary screen (AID 2061315)
Settings: ALDH inhibition qHTS; series mostly up to 56 µM

SMILES | Potency
O=C(/C=C/c1ccc(O)cc1)OC1[C@H](O)CC(O)(C(=O)O)C[C@H]1O (stereo not given in full) | inactive
Fc1ccc(-c2c3cccc(C(F)(F)F)c3nn2Cc2ccc(F)cc2Cl)cc1 | inactive
CC(=O)OC[C@@]12[C@@H](OC(C)=O)C[C@@H](C)[C@](C)([C@@H]3C[C@H]4C=CO[C@H]4O3)[C@H]1CCC[C@]21CO1 | inactive
C=C1C[C@]23C[C@H]1CC[C@H]2[C@]1(C)CCC[C@@]2(CO)C(=O)O[C@H]([C@H]21)[C@@H]3O | inactive
CC1=CC(=O)CC(C)(C)C1CCC(C)O[C@@H]1O[C@H](CO[C@@H]2OC[C@@H](O)[C@H](O)[C@H]2O)[C@@H](O)[C@H](O)[C@H]1O (stereo not given in full) | inactive
CC(C)c1cc2c(c(O)c1O[C@@H]1O[C@H](CO)[C@@H](O)[C@H](O)[C@H]1O)CC1(O)CCC(O)C(C)(C)C1CC2 (stereo not given in full) | inactive
C=C1C[C@]23C[C@H]1CC[C@H]2[C@@]1(C)CCC[C@@]2(C)C(=O)O[C@@H]([C@@H]3O)[C@@H]12 | inactive
Cc1ccc(N2CCN(S(=O)(=O)N3CCCCC3)CC2)c(C)c1 | inactive
CC1(C)CCCC2(C)C(CO)C(CO)=CCC12 (stereo not given) | inactive
CC1(C)CC2C(O)C3=C(CC(C)(O)C2C1)C(=O)OC3 (stereo not given) | inactive
NCCCNc1ccc(Nc2nccc(Nc3cc(C4CC4)[nH]n3)n2)cc1 | inactive
C=C(C)[C@@H]1CC[C@]2(C(=O)O)CC[C@]3(C)C(CCC4[C@@]5(C)C[C@@H](O)[C@H](O)C(C)(C)C5CC[C@]43C)C12 (stereo not given in full) | inactive
CC(CCC1(O)OC2CC3C4CCC5CC(O[C@@H]6O[C@H](CO)[C@@H](O)[C@H](O)[C@H]6O[C@@H]6OC[C@@H](O)[C@H](O)[C@H]6O)C(O)CC5(C)C4CCC3(C)C2C1C)CO[C@@H]1O[C@H](CO)[C@@H](O)[C@H](O)[C@H]1O (stereo not given in full) | inactive
CC1=CC(=O)[C@@]2(C(C)C)C[C@@H]12 | inactive
O=C(O[C@@H]1O[C@H](CO)[C@@H](O)[C@H](O)[C@H]1O)c1c(O)cc(O)cc1/C=C/c1ccccc1 | inactive
CC1(CO)CC2C(O)C3=C(CC(C)(O)C2C1)C(=O)OC3 (stereo not given) | inactive
CC1(C)CCCC2(C)C=C(C(=O)O)C(O)CC12 (stereo not given) | inactive
CC1C2=CC(=O)OC2(O)CC2C1CCC1C(C)(C)CCC(O)C21C (stereo not given) | inactive
C=C(C(=O)O)[C@H]1C[C@]2(C)[C@@H](O)CC[C@]23O[C@H]1C[C@@H]3C | inactive
Oc1ccc2c(-c3c(-c4ccccn4)nn4c3CCC4)ccnc2c1 | inactive

SMILES | Potency
CC(=O)OC(CSC1CCC(=O)OC(C)CCC(=O)C1)C(=O)O (stereo not given) | inactive
C#C[C@]1(OC(C)=O)CC[C@H]2[C@@H]3CCC4=C[C@@H](OC(C)=O)CC[C@@H]4[C@H]3CC[C@@]21C | inactive
O=C(Nc1nnc(-c2ccc3c(c2)OCCO3)o1)C1CCCCC1 | inactive
CO[C@@H]1CC(OC2CCC3(C)C(CCC45CCC(C6=CC(=O)OC6)C(C)(CCC43)C5=O)C2)O[C@H](C)[C@@H]1O[C@@H]1O[C@H](CO[C@@H]2O[C@H](CO)[C@@H](O)[C@H](O)[C@H]2O)[C@@H](O)[C@H](O)[C@H]1O (stereo not given in full) | inactive
C=C1C2CCC3C(CCC4[C@@]3(C)CCC[C@@]4(C)C(=O)O)(C2)[C@@H]1OC(=O)/C(C)=C\C (stereo not given in full) | inactive
C[C@@H]1O[C@@H](O[C@H]2[C@H](O[C@H]3[C@H](O[C@H]4CC[C@@]5(C)C(CC[C@]6(C)C5CC=C5[C@@H]7CC(C)(C)C[C@@H](O)[C@]7(C)CC[C@]56C)C4(C)C)O[C@H](C(=O)O)[C@@H](O)[C@@H]3O)O[C@H](C(=O)O)[C@H](O)[C@@H]2O)[C@H](O)[C@H](O)[C@H]1O (stereo not given in full) | inactive
C=C1CC[C@@H]2[C@](C)(CO)[C@H](O)CC[C@@]2(C)[C@@H]1C/C=C1/C(=O)OC[C@@H]1O | inactive
CC1(C)CC[C@]2(C(=O)O)CC[C@]3(C)C(=CCC4[C@@]5(C)C[C@@H](O)[C@H](O)[C@](C)(CO)C5CC[C@]43C)[C@@H]2[C@@H]1O (stereo not given in full) | inactive
CC(C)c1cc(-c2ccc(F)c3ccccc23)nc(N)n1 | inactive
C/C(=C\CCC1(C)C2CC3C(C2)C31C)C(=O)O (stereo not given) | inactive
CC(C)=C1C[C@@]2(C)C(=CC1=O)CC[C@@H](O)[C@@H]2C | inactive
CCCCS(=O)(=O)N[C@@H](Cc1ccc(OCCCCC2CCNCC2)cc1)C(=O)O | inactive
COc1cc(-c2ccc(O)cc2)c(OC)c(O)c1C1=CC(=O)OC1CC(=O)O (stereo not given) | inactive
CC[C@@H](C)[C@H]1C(=O)O[C@H](C(C)C)C(=O)N(C)[C@@H](C(C)C)C(=O)O[C@H](C(C)C)C(=O)N(C)[C@@H](C(C)C)C(=O)O[C@H](CC(C)C)C(=O)N1C | inactive
CO[C@H]1C[C@@H]2CC[C@@H](C)[C@@](O)(O2)C(=O)C(=O)N2CCCC[C@H]2C(=O)O[C@H]([C@H](C)C[C@@H]2CC[C@H](n3cnnn3)[C@H](OC)C2)CC(=O)[C@H](C)/C=C(\C)[C@@H](O)[C@@H](OC)C(=O)[C@H](C)C[C@H](C)/C=C/C=C/C=C/1C | inactive
CC(C)=CCc1cc(O[C@@H]2O[C@H](CO[C@@H]3OC[C@](O)(CO)[C@H]3O)[C@@H](O)[C@H](O)[C@H]2O)ccc1O | inactive
COc1cc(C(CO)CO[C@@H]2O[C@H](CO)[C@@H](O)[C@H](O)[C@H]2O)ccc1O (stereo not given in full) | inactive
CC1(C)CCCC2(C)C1CC=C1C(=O)OC(O)C12O (stereo not given) | inactive
C=C(CO)C(=O)O[C@H]1C[C@@]23O[C@@H]2CC/C(=C/[C@H]2OC(=O)C(=C)[C@H]12)CO[C@H]3O | inactive
COC(=O)C1=CO[C@@H](O[C@@H]2O[C@H](CO)[C@@H](O)[C@H](O)[C@H]2O)[C@@H]2C(CO)=CC[C@]12O | inactive
